Source: PubChem BioAssay AID1224852 (National Center for Advancing Translational Sciences (NCATS), 2016)
Inconclusive results are not listed. Unmarked numbers belong to inactive results. Calls follow the shape of the dose curve; as a rule, active = well fitted curve in the direction sought with a large enough effect (not every such curve was filed as active); inconclusive = small, poorly fitted or top-dose-only effect, or effect the other way, or another doubt; inactive = no such curve, though single readings can be large or run the other way.

Assay: Cell viability assay for measurement of the protective activity of small molecules against cell death caused by Zika virus infection in human neural progenitor cells (hNPCs);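 also: 0% = ZIKV-infected cells without compound and 100% = uninfected cells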
Details: hNPC ZIKV-induced death protection, ATP luminescence, 72 h; series mostly up to 46.1 µM; protection, negative = more death: at the top concentration
Summary of the method: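 Human neural progenitor cells pretreated 1 h with compounds, then infected with Zika virus at 2 FFU/cell for 72 h at 37 C. Viability read as ATP-content luminescence; values are percent inhibition of the virus-induced viability loss.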

In order of rising “protection, negative = more death” value:
1. O[C@@H](COc1cccc2ncccc12)CN1CCN(C2c3ccccc3[C@@H]3[C@H](c4ccccc42)C3(F)F)CC1 (stereo partly drawn)  -81.6%
2. CC(C)c1ccc2oc3nc(N)c(C(=O)O)cc3c(=O)c2c1  -79%
3. CCCCC1C(=O)N(c2ccccc2)N(c2ccc(O)cc2)C1=O (stereo not drawn)  -76.6%
4. C=C1C(=O)[C@@]23C(CC[C@@H]1[C@H]2O)[C@@]12CO[C@]3(O)[C@@H](O)[C@@H]1C(C)(C)CC[C@@H]2O (stereo partly drawn)  -75.9%
5. CS(=O)(=O)c1ccc(-c2cn3ccccc3n2)cc1  -69.3%
6. NC(=O)c1cccc2[nH]c(-c3ccc([C@H]4CCCN4)cc3F)nc12  -66.1%
7. CN(C)c1ccc(/C=C2\C(=O)Nc3ccccc32)cc1  -52.9%
8. Cc1oncc1C(=O)Nc1ccc(C(F)(F)F)cc1  -51.4%
9. COc1ccc(-c2coc3cc(O)ccc3c2=O)cc1  -49.1%
10. CC(C)Oc1ccc2c(=O)c(-c3ccccc3)coc2c1  -49.1%
11. O=c1c(-c2ccc(O)cc2)coc2cc(O)ccc12  -48.8%
12. CCCC(=O)OC[C@@H](OC(=O)CCC)[C@@H](OC(=O)CCC)[C@H](Cn1c2nc(=O)[nH]c(=O)c-2nc2cc(C)c(C)cc21)OC(=O)CCC  -47.2%
13. Cc1nc(-c2ccc(OCC(C)C)c(C#N)c2)sc1C(=O)O  -46.3%
14. CCCS(=O)c1ccc2nc(NC(=O)OC)[nH]c2c1 (stereo not drawn)  -43.9%
15. COc1ccc(CC2=NN3C([C@@H](CCc4ccccc4)[C@@H](C)O)=NC(C)C3C(=O)N2)cc1OC (stereo partly drawn)  -42.9%
16. COc1ccnc2c1CCCCC2S(=O)c1nc2ccccc2[nH]1 (stereo not drawn)  -42.6%
17. C[C@@H](N)c1ccc(C(=O)Nc2ccnc3[nH]ccc23)cc1  -39.7%
18. O=c1oc2cc(O)ccc2s1  -37.6%
19. Cc1ccc2c(n1)Oc1ccc(C(C)C(=O)OCC(=O)N(C)C)cc1C2 (stereo not drawn)  -34.7%
20. Cc1nc(N)sc1-c1ccnc(Nc2ccc(N3CCOCC3)cc2)n1  -31.2%
21. COc1ccc(NC(=O)/C=C/c2ccc(Cl)cc2)cc1  -28.4%
22. CC(=O)Oc1cccc2c1C(=O)c1c(OC(C)=O)cc(C(=O)O)cc1C2=O  -25.4%
23. O=C1NC(=O)C(=Cc2ccc(-c3ccc(F)cc3)o2)S1  -16.4%
24. Cc1cccc(/C=C/c2ccccc2)n1  -15.4%
25. CCC(C(=O)O)c1ccc(N2Cc3ccccc3C2=O)cc1 (stereo not drawn)  -9.9%
26. Cc1c(C(=O)O)c(O)cc2c1C(=O)c1c(O)c([C@@H]3O[C@H](CO)[C@@H](O)[C@H](O)[C@H]3O)c(O)c(O)c1C2=O  -7.65%
27. CC(C(=O)O)c1ccc(C(=O)c2ccccc2)s1 (stereo not drawn)  -7.59%
28. CCCCCCCC/C=C/C(=O)O  -1.9%
29. CCCCCCOc1ccccc1C(N)=O  4.91%
30. O=C(O)[C@H](CC(=O)N1C[C@@H]2CCCC[C@H]2C1)Cc1ccccc1  13.4%

With `CC1(C)OC2=C(C(=O)c3ccccc3C2=O)[C@H](NCc2ccccc2)[C@H]1O` the “protection, negative = more death” value was -81.5% [at 88.3 µM].

For `Nc1ccc2c(c1)CN1C(=O)c3ccccc3C1=N2`, the “protection, negative = more death” value was -60.2% [at 23.8 µM].

In the case of `O=C(Oc1ccccc1)c1cccc(C(=O)Oc2ccccc2)c1`, the “protection, negative = more death” value is reported as -16.5% [at 96.3 µM].
